# Measurements reported in article PMC12136788.
# Where a chain is given by its changes, count along the chain named. Over roughly 5,800 sequences, “enrichment r” has its median near 0.54; the highest 2% begin near 16. What follows is part of a selection rich in the highest values, with near analogues and random picks from the rest.
# B1: ENSG00000198589:be:win_801|CDS|ENSG00000198589|bound_else_gene|NA|bound_elsewhere_windowed (ssRNA)
# RNA: GGGAGUUCUACAGUCCGACGAUCUCAUUUUGUUGGAGGCUGUUUGAUUGUAACAUCAAUAAAGUCAAAAGGAAAAGGCUUUCAACACUGUGUGAAAUUUGAUUUCAAGCCACAAAAGUGGUAUAUGGUUACCAUAGUACACAUCAACAGAGGAUUGAGCAUCA
# B2: ENSG00000136451:be:win_3151|3pUTR|ENSG00000136451|bound_else_gene|NA|bound_elsewhere_windowed (ssRNA)
# RNA: GGGAGUUCUACAGUCCGACGAUCUGAGACAGACUUCCUACAUCAGGGACAGGUAUCUGUGUGUCAUUAUACAAAACAGUUCUAGGGGGUUGAACUACAUAGUAAAAAAAUAAAAUAAAUAGUACUUAGUGUAAAAUAAUUUUACAACAGAGGAUUGAGCAUCA
# B3: chr4:65323451:65323552:-|3pUTR|ENSG00000145242|msi1|FALSE|unique (ssRNA)
# RNA: GGGAGUUCUACAGUCCGACGAUCAUCAAGAAAAAGUACAAUACAGGGUGUAUAUUUAUUUUUUGUGUUAUAAAGUUUACUUUUAGUUGCUCUUCUAGAGAUUAUUAGGUAAUAAAUGUGUAUAUACUGUAUAAUUUGCAAUAUCAACAGAGGAUUGAGCAUCA
# B4: chr19:34469546:34469571:+|3pUTR|ENSG00000126261|msi1_unk|total|mutant (ssRNA)
# RNA: GGGAGUUCUACAGUCCGACGAUCGUUGCCUUUUUAAUGUAAAUACCCGCCGGUAUCAUUAACCGUUUCAAAAUAUUGUGGUUCCGUAAAGUUGAUACCUGGUUAUAAAUAUUAUGCCUUUAUUUUUGGCCCGAAGAAGAAUUACAACAGAGGAUUGAGCAUCA
# B5: chr1:232398519:232398625:-|3pUTR|ENSG00000116991|unk|total|mutant (ssRNA)
# RNA: GGGAGUUCUACAGUCCGACGAUCACAGCCGUUUUAUUUCCACAGCCACAUUACCACCGCAAUAAGAAAGGAGGCACCGUACACCGUUGGAAAAGCUUUGUGGGGGGAUUAAAAAAAAAAAAAAGCACUGUUGUGUUUAACACUCAACAGAGGAUUGAGCAUCA
# B6: ENSG00000136451:be:win_3201|3pUTR|ENSG00000136451|bound_else_gene|NA|bound_elsewhere_windowed (ssRNA)
# RNA: GGGAGUUCUACAGUCCGACGAUCAACAGUUCUAGGGGGUUGAACUACAUAGUAAAAAAAUAAAAUAAAUAGUACUUAGUGUAAAAUAAUUUUAUAAAUGAUCUUUUGUACUUUAGGACAUUAAAUUGUACAACUUUUGUAUAUCAACAGAGGAUUGAGCAUCA
# B7: chr19:34469546:34469571:+|3pUTR|ENSG00000126261|msi1_unk|FALSE|overlapping (ssRNA)
# RNA: B4 RNA with C49U, C50A, C62U, C63A, C83U, C84A, C130U, C131A
# B8: chr18:68676332:68676434:-|3pUTR|ENSG00000166479|msi1_unk|FALSE|overlapping (ssRNA)
# RNA: GGGAGUUCUACAGUCCGACGAUCAUCAAGAUUAUGAGGUUAAAAAUAAUGUGGUUUUAUAUAGCAUAGUGGUUUUAUUUUGUUAGUUAUUUUUAAAGGAGAAGAAAUGUUACUUUUUAACUUUAUACUCAGUUGCAUUAUCAUCAACAGAGGAUUGAGCAUCA
# B9: chr18:68676332:68676434:-|3pUTR|ENSG00000166479|msi1_unk|total|mutant (ssRNA)
# RNA: B8 RNA with U61C, A62C, U66C, A67C, U83C, A84C
# B10: chr1:232398519:232398625:-|3pUTR|ENSG00000116991|unk|FALSE|unique (ssRNA)
# RNA: B5 RNA with C28U, C29A, C56U, C57A, C76U, C77A, C83U, C84A
# B11: ENSG00000136451:be:win_3251|3pUTR|ENSG00000136451|bound_else_gene|NA|bound_elsewhere_windowed (ssRNA)
# RNA: GGGAGUUCUACAGUCCGACGAUCCUUAGUGUAAAAUAAUUUUAUAAAUGAUCUUUUGUACUUUAGGACAUUAAAUUGUACAACUUUUGUAUAUAUAAAAGCUUAGGAACUUUCUGUUUAGCAGGAAGGCAACACAUUCCUACACAACAGAGGAUUGAGCAUCA
# B12: chr20:1375301:1375603:-|CDS|ENSG00000088832|control|control|control (ssRNA)
# RNA: GGGAGUUCUACAGUCCGACGAUCGGUAUGCUCUCUCAUUUGUUUUGUUUUGCUUUCUAGUAUUUACCUUUUAUAUUUUUUUAUAGGUGGCAUAUUUAUACGGUUCAAAAAUAAAAAAAGUGAAAAGUCUCACCCUCAUGCCAUCAACAGAGGAUUGAGCAUCA
# B13: chr16:46660370:46660459:-|3pUTR|ENSG00000069329|msi1_unk|total|mutant (ssRNA)
# RNA: GGGAGUUCUACAGUCCGACGAUCAAAAGGAAACCGCUCACCAUACUCCUUUCCAUGUACAUCCAGUGAGGGUUUUAUUACGCCCGGUUUCCCUUCCACCGAUUGUGCCUUUCAGAAAUGCUGAGGCCGGUUUCCCAUUUCUUACAACAGAGGAUUGAGCAUCA
# B14: chr8:48920054:48920155:-|CDS|ENSG00000019549|unk|FALSE|unique (ssRNA)
# RNA: GGGAGUUCUACAGUCCGACGAUCACCUAUUCAACUUUUUCUGGGCUGGCCAAACAUAAGCAGCUGCACUGCGAUGCCCAGUCUAGAAAAUCUUUCAGCUGUAAAUACUGUGACAAGGAAUAUGUGAGCCUGGGCGCCCUGAAGCAACAGAGGAUUGAGCAUCA
# B15: ENSG00000136451:be:win_351|CDS|ENSG00000136451|bound_else_gene|NA|bound_elsewhere_windowed (ssRNA)
# RNA: GGGAGUUCUACAGUCCGACGAUCUACCAUCGCUGGGGACAGCAGCCGAACUUCGUUGGUCUCGACCAUUGCAGGCAUCUUGUCAACAGUCACUACAUCUUCCUCGGGCACCAACCCCAGUAGCAGUGCCAGCACCACAGCUAUCAACAGAGGAUUGAGCAUCA
# B16: chr8:103427116:103427218:+|CDS|ENSG00000164934|unk|total|mutant (ssRNA)
# RNA: GGGAGUUCUACAGUCCGACGAUCGUAUACUGGGAUUGAUCAUCACUGGAAAGAAGCUGUUUUUGCCACAUGUGGACAGCAAGCCGACAUUUGGGAUGAACAAAGAACUAAUCCUAUAUGUUCAAUGACCUGGGGAUUUGACAGCAACAGAGGAUUGAGCAUCA
# B17: chrX:48700291:48700392:+|CDS|ENSG00000101945|unk|FALSE|unique (ssRNA)
# RNA: GGGAGUUCUACAGUCCGACGAUCGCUCCGUCGCUGGGAGCAGGAGCUCAAUGCCAAGCGCAGCCAUCUGGGACGCAUCACUGUAGAGAAUGAGGUGGACCUGGACGGCCCUCCGCGGGCCUUCGUGUACAUCAAUGAGUACCGCAACAGAGGAUUGAGCAUCA
# B18: chr11:69651696:69651723:+|3pUTR|ENSG00000110092|msi1_unk|total|mutant (ssRNA)
# RNA: GGGAGUUCUACAGUCCGACGAUCGAGGAUCCGGUUCCAUCCUUUACGUGUUUAAAAAAAAGCAUAAAAACAUUUUAAAAACACCGAAAAAUUCAGCAAACCAUUUUUAAAGCCGAAGAGGGUUUCCGGCCGAAAAACAUAUUCCAACAGAGGAUUGAGCAUCA
# B19: chr21:14371318:14371404:-|3pUTR|ENSG00000155304|msi1_unk|FALSE|overlapping (ssRNA)
# RNA: GGGAGUUCUACAGUCCGACGAUCUAUGAAUAACAAUCUGAAGUCUUUUCAUAAAAAAAAUUAAUAAACUUUAGUUGUACAUUUAGCCAGUGUUAUUUGAAGUAUGUAACUUUUAAAAUAUUAAGUGUCUUGUAUGAUUAGAAUCAACAGAGGAUUGAGCAUCA
# B20: chr11:69651696:69651723:+|3pUTR|ENSG00000110092|msi1_unk|FALSE|overlapping (ssRNA)
# RNA: B18 RNA with C30U, C31A, C83U, C84A, C112U, C113A, C125U, C126A, C129U, C130A
# B21: chr10:121957106:121957207:-|3pUTR|ENSG00000107672|msi1|total|mutant (ssRNA)
# RNA: GGGAGUUCUACAGUCCGACGAUCUGUAUCGUACAUAUUGUAUGAUUCAACAUUUUUAAAGGCAGAUUGUUUUCCGUAAAAUGCCGCUUUUGACCGUUAAUAAAUUUGUCAUGGUUGUCUUUGAUUAAAGGAAACUCACCGCCACAACAGAGGAUUGAGCAUCA
# B22: chr2:206311781:206311882:+|3pUTR|ENSG00000204186|unk|total|mutant (ssRNA)
# RNA: GGGAGUUCUACAGUCCGACGAUCCCGUGUUCCGAGUCCUUUCAUUUUAAGAUUCAGAAACAGCCUUUGUCCAACAUUUUCUGCCGAAGAACUUCAUCUUAAUUUAUGUCACAAAAUAAUUCCGCACCGUAUACCGAAUUUUGUCAACAGAGGAUUGAGCAUCA
# B23: chr11:69651733:69651797:+|3pUTR|ENSG00000110092|msi1_unk|FALSE|overlapping (ssRNA)
# RNA: GGGAGUUCUACAGUCCGACGAUCAAAACAUUUUAAAAACAUAGAAAAAUUCAGCAAACCAUUUUUAAAGUAGAAGAGGGUUUUAGGUAGAAAAACAUAUUCUUGUGCUUUUCCUGAUAAAGCACAGCUGUAGUGGGGUUCUAGCAACAGAGGAUUGAGCAUCA
# B24: chr20:13714314:13714426:-|3pUTR|ENSG00000089048|unk|total|mutant (ssRNA)
# RNA: GGGAGUUCUACAGUCCGACGAUCUUUUUCCCGCCAUAAAGGAUGGAAGUCAAGAACUUUUUGUUGUUCCGUCAUGUUAAGUACCGUUUAUGAAAUUAACUUGUAAAUAAAAGUGUAAAAUAUUUUCAUUAUUUUGUACCGCACCAACAGAGGAUUGAGCAUCA
# B25: chr20:13714314:13714426:-|3pUTR|ENSG00000089048|unk|FALSE|unique (ssRNA)
# RNA: B24 RNA with C30U, C31A, C68U, C69A, C83U, C84A, C138U, C139A
# B26: chr8:30995801:30996592:-|three_prime_utr|ENSG00000172733|control|control|control (ssRNA)
# RNA: GGGAGUUCUACAGUCCGACGAUCUUGUUUUUUUUAAUUCAUCAAGCCUUUCGUUUUCAAACCACCAUUUGUCAGCCUUGAGGUAGAGAGACAUAUAGAUUUGAAAAUACUUUCUUAAGAGAUCAUGUAACUAUAUAACUCUGACAACAGAGGAUUGAGCAUCA
# B27: chr10:121957106:121957207:-|3pUTR|ENSG00000107672|msi1|FALSE|bound_elsewhere (ssRNA)
# RNA: B21 RNA with C73U, C74A, C83U, C84A, C93U, C94A
# B28: chr2:206311781:206311882:+|3pUTR|ENSG00000204186|unk|FALSE|unique (ssRNA)
# RNA: B22 RNA with C24U, C25A, C31U, C32A, C83U, C84A, C121U, C122A, C133U, C134A
# B29: ENSG00000198589:be:win_9051|3pUTR|ENSG00000198589|bound_else_gene|NA|bound_elsewhere_windowed (ssRNA)
# RNA: GGGAGUUCUACAGUCCGACGAUCGUAAAUGUAAUUUAAAACAUCUCAAUUAAGUCUGUCUAUCAAUAUUGUUCUUCAAGCAUGUUUUAGACCUAGAAAAGUAUGGUUUGGGGGAGGCUAUUUUAUUGUGUGGUUAGCACAAGGCAACAGAGGAUUGAGCAUCA
# Target: MSI1 full-length (mouse, UniProt Q61474 1-362)
# Sequence (Q61474 whole entry): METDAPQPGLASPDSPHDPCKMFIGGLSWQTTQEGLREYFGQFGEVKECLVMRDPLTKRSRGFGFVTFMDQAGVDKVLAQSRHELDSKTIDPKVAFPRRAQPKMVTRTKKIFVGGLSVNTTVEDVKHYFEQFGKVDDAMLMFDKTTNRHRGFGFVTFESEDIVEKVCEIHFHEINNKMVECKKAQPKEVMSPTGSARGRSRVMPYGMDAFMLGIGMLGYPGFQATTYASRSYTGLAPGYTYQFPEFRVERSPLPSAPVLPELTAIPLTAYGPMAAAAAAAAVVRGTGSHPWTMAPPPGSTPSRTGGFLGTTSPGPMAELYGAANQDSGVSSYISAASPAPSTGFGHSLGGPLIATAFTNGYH
# Test: nsRBNS (natural sequence RNA bind-n-seq); RBNS binding buffer (assumed for nsRBNS): 25 mM Tris pH 7.5, 150 mM KCl, 3 mM MgCl2, 0.01% Triton X-100, 500 ug/ml BSA, 20 U/ml SUPERase-In, 4 C; UNK is unkempt and MSI1 is Musashi-1; names of the RNAs are library labels; protein concentration not given here; high values mean tight binding
row,Binder,binding signal [enrichment R]
1,B1,0.264
2,B2,15.5
3,B3,11.9
4,B4,1.89
5,B5,0.46
6,B6,23.1
7,B7,35.8
8,B8,69.1
9,B9,0.295
10,B10,18.4
11,B11,10.7
12,B12,2.12
13,B13,0.39
14,B14,0.478
15,B15,0.413
16,B16,0.362
17,B17,0.398
18,B18,0.383
19,B19,6.15
20,B20,17.8
21,B21,0.237
22,B22,0.669
23,B23,13.6
24,B24,0.796
25,B25,58.4
26,B26,0.712
27,B27,17.9
28,B28,16.7
29,B29,3.05
